Most compounds without a hit are left out; they make up all but 2.2% or so of the library.
NCF1 inh: inhibitors of human p47phox binding; P14598; actives 0.53% (n = 220,000); inhibition, % at 24.7 µM; p47phox/p22phox peptide binding, fluorescence polarization, 2 h;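 active = inhibition above about 30%, limit read from the data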
Target sequence (P14598 whole entry, looked up): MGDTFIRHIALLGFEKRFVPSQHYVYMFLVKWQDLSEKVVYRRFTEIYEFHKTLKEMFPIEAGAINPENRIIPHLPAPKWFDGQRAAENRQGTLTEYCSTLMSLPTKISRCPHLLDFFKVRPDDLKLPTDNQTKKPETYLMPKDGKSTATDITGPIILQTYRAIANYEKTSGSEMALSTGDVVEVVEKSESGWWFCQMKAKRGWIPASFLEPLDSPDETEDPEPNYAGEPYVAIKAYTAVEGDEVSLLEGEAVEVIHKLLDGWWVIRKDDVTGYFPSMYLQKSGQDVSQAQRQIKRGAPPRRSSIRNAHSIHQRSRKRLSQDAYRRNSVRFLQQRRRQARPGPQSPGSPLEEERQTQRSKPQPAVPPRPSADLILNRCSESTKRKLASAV
HMGR II inh: E. faecalis class II HMG-CoA reductase inhibition. purified E. faecalis HMGR, NADPH absorbance 340 nm kinetic. inhibition, % at 10 µM. actives 0.41% (n = 190,000). AID 1066;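 active = inhibition above a set limit, the median over all tested compounds plus 3 SD, cut at about 9.5% in these data; inconclusive = no clear call, values can overlap the other calls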;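 note: enzyme runs in reverse so mevalonate oxidation gives rising NADPH absorbance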
Arbovirus inh: arbovirus infection inhibition; inhibition, % at 10 µM; arbovirus infection cell-based antiviral screen; actives 0.37% (n = 200,000); in the data active = inhibition above about 30%
Insulin prom up: MIN6 insulin promoter up-regulation | MIN6 insulin promoter-GFP reporter, high-content imaging; hits give high values | z-score at 5 µM | actives 0.3% (n = 190,000);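 active = z-score above 3 at 5 µM with at least 500 cells counted in the well; inconclusive = wells under 500 cells, flagged as cytotoxic or low count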
Autophagy mod: modulators of autophagy | AID 463193 | calls only at 10 µM (by protocol) | actives 0.98% (n = 190,000) | MEF GFP-LC3 puncta imaging; test concentration mostly 10 µM;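 active = percentage of spot-positive cells more than 3 SD above its plate mean, without a fluorescence outlier flag or 80% toxicity; inconclusive = no clear call, values can overlap the other calls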
DTT redox prof: compounds producing H2O2 with reducing agent – biochemical, NIH compound library profiling, artefact control for MLSCN library redox annotation, primary screen. DTT-dependent redox cycling H2O2, phenol red/HRP absorbance; 100% = 100 µM peroxide control, 0% = buffer. activation, % at 10 µM. actives 0.03% (n = 200,000). AID 878;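 active = activation of at least 50% relative to the plate's high and low controls in the primary single-dose screen; inactive = activation below 50%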;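 note: compound incubated with DTT at 0.8 mM final as the reducing agent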
Redox H2O2 DR: confirmation of DTT-dependent redox cycling H2O2 generators; shares compounds with DTT redox prof; phenol red-HRP absorbance; EC50, µM; actives 40% (n = 60);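 active = EC50 under a set limit for hydrogen peroxide production with the reducing agent DTT present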
A number is an active result; - = inactive; ? = inconclusive; . = not tested or not shown; + = active, no number.

SMILES	NCF1 inh	HMGR II inh	Arbovirus inh	Insulin prom up	Autophagy mod	DTT redox prof	others
COc1ccc(C(=O)O)cc1NC(=S)NC(=O)c1ccc(-c2ccc(Cl)cc2)o1	-	-	50	-	-	-
Cc1ccc(-c2cc(C(=O)Nc3cc(C)ccc3C)[nH]n2)c(O)c1	-	-	-	-	-	-
COc1cccc(C(=O)NC(=S)Nc2ccc3oc(=O)ccc3c2)c1	37	-	-	-	-	-
C/C(=C\C(=O)c1ccccc1)Nc1ccc(N2CCOCC2)cc1	-	-	-	-	-	-
COc1ccc(/C=C/C(=O)OCC(=O)NCC2CCCO2)cc1 (centres undefined)	-	-	-	-	-	-
Cc1ccc2nc(Cl)c(/C=N/n3c(C)nnc3C)cc2c1	-	-	-	-	-	-
CCCCN1C(=O)/C(=C/C=C2\Oc3ccccc3N2CC)SC1=S	-	-	-	.	+	-
Cc1nn(Cc2ccccc2)c(C)c1C(=O)NCCN1C(=O)S/C(=C\c2ccccc2)C1=O	30	-	-	.	-	-
CCOC(=O)c1c(C)[nH]c(C(C)=O)c1C	-	-	-	-	-	-
CCS(=O)(=O)c1ccc(Sc2nncn2C)c([N+](=O)[O-])c1	124	-	-	-	-	-
Cc1cc(C)c(S(=O)(=O)NCC(CCC(=O)O)C(F)(F)F)c(C)c1 (centres undefined)	-	-	-	-	-	-
Nc1nnc(-c2cc3c(ccc4ccccc43)oc2=O)s1	-	-	-	8.8	-	-
CN1CCc2c(sc3c2C(=O)NC(c2cn(Cc4ccccc4)c4ccccc24)N3)C1 (centres undefined)	-	-	-	-	+	-
Cc1cnc(NC(=O)c2cc3ccccc3o2)s1	-	30	-	-	-	-
COc1ccc(C(=O)CCC(C)(C)[N+](=O)[O-])cc1	-	12	-	-	-	-
CCCCN1C(=O)/C(=C/C=C2/CC(C)(C)CN2C)SC1=S	-	-	-	.	+	-
COc1cccc(-c2ccc3c(N)c(C(=O)NC4CC4)sc3n2)c1	-	.	.	-	.	.
O=C(CSc1ncc(-c2ccccc2)[nH]1)Nc1cccc(O)c1	-	-	-	-	-	-
COc1ccc(C(=O)c2ccc(Cl)c([N+](=O)[O-])c2)cc1	-	-	-	-	-	-
Cc1cc2oc(=O)cc(CN3CCc4ccccc43)c2cc1Cl	-	-	-	-	-	-
O=c1c2ccc([N+](=O)[O-])c3cccc(c32)c2nc3ccccc3n12	-	-	-	-	+	-
C=CCn1c(NS(=O)(=O)c2ccccc2)c(S(=O)(=O)c2ccc(C)cc2)c2nc3ccccc3nc21	-	-	-	-	-	99	Redox H2O2 DR=-
COc1ccc(O[C@H]2C=C[C@@H](c3ccccc3)O[C@@H]2CO/N=C(\C)CCC(=O)OC[C@H]2O[C@H](c3ccccc3)C=C[C@@H]2Oc2ccc(OC)cc2)cc1	-	-	-	-	-	-
C/C(=N/NC(=O)C1CCCCC1)c1ccc([N+](=O)[O-])cc1	-	-	-	-	-	-
Cc1ccc([N+](=O)[O-])cc1S(=O)(=O)NCCc1c(C)[nH]c2c(C)cccc12	-	-	-	-	-	-
SMILES	NCF1 inh	HMGR II inh	Arbovirus inh	Insulin prom up	Autophagy mod	DTT redox prof	others
CCC(C)n1c(NC(=O)c2ccccc2)c(C#N)c2nc3ccccc3nc21 (centres undefined)	.	.	.	.	+	63	Redox H2O2 DR=-
Cc1ccccc1N=C1NC(=O)/C(=C/c2cccn2-c2cccc(C(=O)O)c2)S1	-	-	76	-	-	-
CCCCCC(=O)O[C@]1(C(C)=O)CC[C@H]2[C@@H]3CCC4=CC(=O)CC[C@]4(C)[C@H]3CC[C@@]21C	-	-	-	.	-	-
O=C(CSc1nnc(Cc2ccccc2)o1)NC1CC2CCC1C2 (centres undefined)	-	-	-	.	-	-
O=C(Cn1c(NCCO)nc2ccccc21)NCCc1ccccc1	-	-	-	-	-	-
Cc1oc2c(c1C(=O)c1ccc(Cl)cc1)C(=O)C(=O)c1ccccc1-2	-	-	-	-	-	344	Redox H2O2 DR=6.4
CCOc1ccc(CNC(=O)CCn2c(=O)oc3ccccc32)cc1	-	-	-	3.4	-	-
O=S(=O)(NC1CCCCC1)c1ccc(Cl)nc1	-	-	-	-	-	-
COc1ccc(CN2C(=O)c3cccnc3C2O)cc1 (centres undefined)	-	-	-	-	-	68	Redox H2O2 DR=-
COc1cc(S(=O)(=O)Nc2ccc(C)cc2)ccc1NC(=O)c1ccncc1	-	-	-	-	-	-
Cc1ccc(C(=O)c2c(C)oc3c2C(=O)C(=O)c2ccccc2-3)cc1	-	-	-	-	-	458	Redox H2O2 DR=-
O=C(O)Cc1c[nH]c2cccc(O)c12	-	-	-	-	-	-
COc1ccc(C2(O)CCN(Cc3nnnn3Cc3ccc(C)cc3)CC2)cc1	-	-	-	-	+	-
Clc1ccc(Cc2noc(CN3CCN(c4ccccc4)CC3)n2)c(Cl)c1	-	-	-	-	-	-
CCCCC(=O)C1=C(N2CCCC2)CC(C)(C)CC1=O	-	12	-	.	-	-
Cc1cc(C)cc(Oc2ccccc2CO)c1	33	-	-	-	-	-
CC(=O)NC(C)C(=O)OCC(=O)c1ccc(Cl)s1 (centres undefined)	-	.	-	-	-	-
CCOc1ccc(NC(=O)Cn2c(=O)oc3ccccc32)cc1	-	-	-	3.6	-	-
O=C(Nc1nc(-c2ccc(Cl)s2)cs1)c1cccs1	-	-	-	-	-	-
c1ccc(-c2nnc(-c3ccccc3)o2)cc1	-	.	-	-	-	-
CCn1ncc(Br)c1C(=O)Nc1sc2c(c1C(N)=O)CCC2	-	-	-	3.5	-	-
O=C(NC1CCCCC1)N(Cc1nc2ccccc2c(=O)[nH]1)C1CCCCC1	-	-	-	-	-	-
CCOC(=O)c1cc(C(=O)OCC)c2ccccn2c1=O	-	-	-	.	-	-
O=S(=O)(Nc1c(S(=O)(=O)c2ccccc2)c2nc3ccccc3nc2n1C1CCCCC1)c1ccccc1	-	-	-	-	-	95	Redox H2O2 DR=12
CCCCCC(C)NC(=O)c1ccoc1C (centres undefined)	-	11	-	.	-	-
O=[N+]([O-])c1ccc(Sc2cccc3cccnc23)c2cccnc12	.	-	-	-	-	-

Screening results: PubChem, several laboratories
